Data as given in PubChem BioAssay AID1159580 (chemical genetic matrix, 2015).
“And” between values parts separate entries of the source, which are not always exact repeats. Equal values may be shown once. Out of some 5,500 compounds screened, about 2,000 (36%) were called active. Another 18% or so got no clear call; they are omitted. No stated cut-off is given here; in the data, active means normalized growth mostly below about 0.91 (no sharp cut-off); inconclusive means no clear call, values can overlap the other calls; inactive means mostly above about 0.92. This is one part of the list.

Assay: chemical genetic growth profiling, strain panel (AID 1159580);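 further: tested at 20 µM; growth read once vehicle control cultures reached saturation at 30 °C; 1 = growth at the plate median or of vehicle wells; lower values mean less growth of the strain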
Settings: S. cerevisiae deletion strains, growth OD

Measured: normalized growth

CN(C)CCN(Cc1cccs1)c1ccccn1
inactive: locus YAL021C, strain ccr4, active compounds read low 1 | locus YAL026C, strain drs2, active compounds read low 1.01 | locus YAL030W, strain snc1, active compounds read low 1 | locus YAL040C, strain CLN3, active compounds read low 1.02 | locus YBL061C, strain skt5, active compounds read low 1 | locus YBR009C, strain hhf1, active compounds read low 0.996 | locus YBR021W, strain FUR4, active compounds read low 1.01 | locus YBR023C, strain chs3, active compounds read low 1.01 | locus YBR171W, strain sec66, active compounds read low 1.01 | locus YBR229C, strain ROT2, active compounds read low 1 | locus YBR231C, strain swc5, active compounds read low 1.01 | locus YBR279W, strain paf1, active compounds read low 1 | locus YCL011C, strain gbp2, active compounds read low 1.01 | locus YCL016C, strain dcc1, active compounds read low 1.01 | locus YCL029C, strain bik1, active compounds read low 1.02 | locus YCL061C, strain MRC1 (second series), active compounds read low 1.01 | locus YCL061C, strain MRC1, active compounds read low 1.01 | locus YCL069W, strain vba3, active compounds read low 1.01 | locus YCR088W, strain abp1, active compounds read low 1.01 | locus YDL005C, strain med2, active compounds read low 1.01 | locus YDL035C, strain GPR1, active compounds read low 1 | locus YDL040C, strain nat1, active compounds read low 1.01 | locus YDL074C, strain BRE1, active compounds read low 0.974 | locus YDL101C, strain DUN1, active compounds read low 0.99 | locus YDL134C, strain PPH21, active compounds read low 1.02 | locus YDL185W, strain tfp1, active compounds read low 1.02 | locus YDL192W, strain arf1, active compounds read low 1.01 | locus YDR001C, strain nth1, active compounds read low 1.01 | locus YDR069C, strain doa4, active compounds read low 1 | locus YDR101C, strain arx1, active compounds read low 0.957 | locus YDR137W, strain rgp1, active compounds read low 1.03 | locus YDR150W, strain NUM1, active compounds read low 1.02 | locus YDR159W, strain sac3, active compounds read low 1.01 | locus YDR162C, strain NBP2, active compounds read low 1.01 | locus YDR195W, strain ref2 0.999 | locus YDR297W, strain sur2, active compounds read low 0.999 | locus YDR318W, strain mcm21, active compounds read low 1.02 | locus YDR334W, strain swr1, active compounds read low 1.02 | locus YDR335W, strain msn5, active compounds read low 1.01 | locus YDR363W, strain ESC2, active compounds read low 0.986 | locus YDR388W, active compounds read low 1.02 | locus YDR392W, strain spt3, active compounds read low 1.01 | locus YDR502C, strain sam2, active compounds read low 1 | locus YEL003W, strain gim4, active compounds read low 1.01 | locus YEL037C, strain rad23, active compounds read low 1.01 | locus YEL061C, strain CIN8 (second series), active compounds read low 1.01 | locus YEL061C, strain CIN8, active compounds read low 1 | locus YER002W, strain NOP16, active compounds read low 1.01 | locus YER015W, strain faa2, active compounds read low 1 | locus YER016W, strain bim1, active compounds read low 1.01 | locus YER110C, active compounds read low 1.01 | locus YER111C, strain swi4, active compounds read low 1.02 | locus YER155C, strain BEM2 (second series), active compounds read low 1.01 | locus YER155C, strain BEM2, active compounds read low 1.01 | locus YER167W, strain BCK2, active compounds read low 1.01 | locus YFR010W, strain ubp6, active compounds read low 1.01 | locus YGL078C, strain dbp3, active compounds read low 1.01 | locus YGL086W, strain mad1, active compounds read low 0.982 | locus YGL167C, strain pmr1, active compounds read low 1.01 | locus YGL173C, strain kem1, active compounds read low 1.01 | locus YGL227W, strain vid30, active compounds read low 1.01 | locus YGL240W, strain doc1, active compounds read low 1.02 | locus YGL248W, strain PDE1, active compounds read low 0.993 | locus YGL253W, strain hxk2, active compounds read low 1.02 | locus YGR078C, strain PAC10, active compounds read low 1.01 | locus YGR135W, strain pre9, active compounds read low 1.05 | locus YGR229C, strain SMI1, active compounds read low 0.996 | locus YGR252W, strain gcn5, active compounds read low 1.07 | locus YHR013C, strain ard1, active compounds read low 0.993 | locus YHR027C, strain rpn1, active compounds read low 1 | locus YHR030C, strain SLT2, active compounds read low 1.01 and 0.934 | locus YHR079C, strain IRE1 (second series), active compounds read low 1.01 | locus YHR079C, strain IRE1, active compounds read low 0.98 | locus YHR094C, strain hxt1, active compounds read low 1.01 | locus YHR129C, strain ARP1, active compounds read low 1.01 | locus YHR142W, strain chs7, active compounds read low 1.01 | locus YHR200W, strain rpn10, active compounds read low 1.01 | locus YIL066C, strain RNR3, active compounds read low 1.01 | locus YIL073C, strain SPO22, active compounds read low 1.07 | locus YIL125W, strain kgd1, active compounds read low 0.993 | locus YIR030C, strain dcg1, active compounds read low 1.01 | locus YJL092W, strain hpr5, active compounds read low 1 | locus YJL095W, strain BCK1 (second series), active compounds read low 1.01 | locus YJL095W, strain BCK1, active compounds read low 0.993 and 0.95 | locus YJL115W, strain asf1, active compounds read low 1.03 | locus YJL129C, strain trk1, active compounds read low 1 | locus YJL134W, strain LCB3, active compounds read low 1.01 | locus YJL154C, strain vps35, active compounds read low 1.01 | locus YJL164C, strain tpk1, active compounds read low 1 | locus YJL166W, strain qcr8, active compounds read low 1 | locus YJL168C, strain set2, active compounds read low 1.01 | locus YJL187C, strain SWE1 (second series), active compounds read low 0.998 | locus YJL187C, strain SWE1, active compounds read low 1 | locus YJR043C, strain POL32, active compounds read low 1.01
